According to the supplement of paper PMC10849652:
Of roughly 8,800 targets only a part is listed; those with a hit were picked by preference. About 0.5% of all pairs of compound and target were hits. Unmarked numbers belong to inactive results.

What was measured:
Experiment in all cases: log2 fold change, soluble protein after heating vs DMSO (PISA); higher = thermal stabilisation; K562 lysate, 10 uM; active = over 0.2 and 3.5 SD of the protein, either way, in both replicates (recomputed)
[1] = compound: CCCS(=O)(=O)Nc1ccc(F)c(C(=O)c2c[nH]c3ncc(-c4ccc(Cl)cc4)cc23)c1F [vemurafenib]
Outline: (§1)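 To prepare the extract, K562 pellets were dounce-homogenised in PBS pH 7.4 with 1 mM MgCl2, giving crude material at 1 mg/mL protein. This was treated with 10 μM compound for 30 min, then heated in aliquots for 3 min over 48°C-58°C before pooling and addition of NP-40 to 0.5% at 4°C. Centrifugation at 21,000xg for 90 min left soluble protein in the supernatant, which TMTpro 16plex LC-MS/MS quantified with equalised channel sums. Results are log-two fold changes in thermal stability compared with solvent controls, from duplicates.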

[2] = compound: CCCS(=O)(=O)Nc1ccc(F)c(C(=O)c2c[nH]c3ncc(Cl)cc23)c1F
Outline: as §1

[3] = compound: CCN(CCCOc1ccc2c(Nc3cc(CC(=O)Nc4cccc(F)c4)[nH]n3)ncnc2c1)CCOP(=O)(O)O [barasertib]
Outline: as §1

[4] = compound: CC[C@@H]1C(=O)N(C)c2cnc(Nc3ccc(C(=O)NC4CCN(C)CC4)cc3OC)nc2N1C1CCCC1
Outline: as §1

[5] = compound: CC[C@@H]1C(=O)N(C)c2cnc(Nc3ccc(C(=O)N[C@H]4CC[C@H](N5CCN(CC6CC6)CC5)CC4)cc3OC)nc2N1C(C)C [volasertib]
Outline: as §1

[6] = compound: CCn1c(C(=O)N(C2CC2)C2CC2)cc2c3c(ncn3C)c(Nc3cc(C)n(C)n3)nc21
Outline: as §1

[7] = compound: CCn1cc(-c2ccnc3[nH]c(-c4cccc(CN(C)C)c4)cc23)c(-c2ccc(NC(=O)N(C)C)cc2)n1
Outline: as §1

[8] = compound: CN1CCC(CNc2ccc3ncc(-c4cccc(OC(F)(F)F)c4)n3n2)CC1
Outline: as §1

[9] = compound: CN1CCN(CCOc2cc(OC3CCOCC3)c3c(Nc4c(Cl)ccc5c4OCO5)ncnc3c2)CC1 [saracatinib]
Outline: as §1

[10] = compound: CN1CCN(c2nc(C3=C(c4c[nH]c5ccccc45)C(=O)NC3=O)c3ccccc3n2)CC1 [sotrastaurin]
Outline: as §1

UniProt O95571, sequence (O95571 whole entry, looked up): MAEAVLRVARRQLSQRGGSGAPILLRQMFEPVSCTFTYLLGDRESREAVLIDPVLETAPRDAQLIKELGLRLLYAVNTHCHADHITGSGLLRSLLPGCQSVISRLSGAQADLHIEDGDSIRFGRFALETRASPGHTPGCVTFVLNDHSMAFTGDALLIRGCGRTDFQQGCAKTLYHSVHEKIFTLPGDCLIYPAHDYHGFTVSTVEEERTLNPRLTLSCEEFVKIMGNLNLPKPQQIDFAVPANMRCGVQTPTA
UniProt Q8N5C7, sequence (Q8N5C7 whole entry, looked up): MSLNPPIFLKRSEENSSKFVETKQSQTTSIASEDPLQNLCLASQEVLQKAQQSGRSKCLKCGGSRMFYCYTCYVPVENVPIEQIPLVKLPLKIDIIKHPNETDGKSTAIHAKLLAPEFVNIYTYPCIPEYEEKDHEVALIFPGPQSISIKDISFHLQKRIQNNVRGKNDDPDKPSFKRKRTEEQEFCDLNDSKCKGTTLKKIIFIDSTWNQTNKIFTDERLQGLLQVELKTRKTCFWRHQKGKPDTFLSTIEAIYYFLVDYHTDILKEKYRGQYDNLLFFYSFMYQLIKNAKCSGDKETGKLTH
UniProt Q8TB52, sequence (Q8TB52 whole entry, looked up): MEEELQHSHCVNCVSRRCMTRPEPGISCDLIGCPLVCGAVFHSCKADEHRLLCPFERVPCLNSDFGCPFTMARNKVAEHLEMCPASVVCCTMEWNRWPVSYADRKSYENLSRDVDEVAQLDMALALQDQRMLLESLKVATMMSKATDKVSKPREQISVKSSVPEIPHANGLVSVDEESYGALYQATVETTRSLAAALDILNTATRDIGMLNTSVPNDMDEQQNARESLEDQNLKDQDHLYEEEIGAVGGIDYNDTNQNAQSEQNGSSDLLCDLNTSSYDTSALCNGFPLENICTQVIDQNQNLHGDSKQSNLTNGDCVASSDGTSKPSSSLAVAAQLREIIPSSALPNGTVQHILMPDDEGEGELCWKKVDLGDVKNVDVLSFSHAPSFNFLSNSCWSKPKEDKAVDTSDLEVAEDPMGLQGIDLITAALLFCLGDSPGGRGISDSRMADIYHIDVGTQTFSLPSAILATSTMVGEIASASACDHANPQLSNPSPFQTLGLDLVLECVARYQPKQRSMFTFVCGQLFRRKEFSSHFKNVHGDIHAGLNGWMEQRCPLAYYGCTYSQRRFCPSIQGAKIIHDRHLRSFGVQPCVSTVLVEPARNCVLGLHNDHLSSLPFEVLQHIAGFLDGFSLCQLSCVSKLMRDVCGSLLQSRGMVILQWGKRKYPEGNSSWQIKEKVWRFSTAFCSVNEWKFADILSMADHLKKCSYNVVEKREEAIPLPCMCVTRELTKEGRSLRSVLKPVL
UniProt Q13144, sequence (Q13144 whole entry, looked up): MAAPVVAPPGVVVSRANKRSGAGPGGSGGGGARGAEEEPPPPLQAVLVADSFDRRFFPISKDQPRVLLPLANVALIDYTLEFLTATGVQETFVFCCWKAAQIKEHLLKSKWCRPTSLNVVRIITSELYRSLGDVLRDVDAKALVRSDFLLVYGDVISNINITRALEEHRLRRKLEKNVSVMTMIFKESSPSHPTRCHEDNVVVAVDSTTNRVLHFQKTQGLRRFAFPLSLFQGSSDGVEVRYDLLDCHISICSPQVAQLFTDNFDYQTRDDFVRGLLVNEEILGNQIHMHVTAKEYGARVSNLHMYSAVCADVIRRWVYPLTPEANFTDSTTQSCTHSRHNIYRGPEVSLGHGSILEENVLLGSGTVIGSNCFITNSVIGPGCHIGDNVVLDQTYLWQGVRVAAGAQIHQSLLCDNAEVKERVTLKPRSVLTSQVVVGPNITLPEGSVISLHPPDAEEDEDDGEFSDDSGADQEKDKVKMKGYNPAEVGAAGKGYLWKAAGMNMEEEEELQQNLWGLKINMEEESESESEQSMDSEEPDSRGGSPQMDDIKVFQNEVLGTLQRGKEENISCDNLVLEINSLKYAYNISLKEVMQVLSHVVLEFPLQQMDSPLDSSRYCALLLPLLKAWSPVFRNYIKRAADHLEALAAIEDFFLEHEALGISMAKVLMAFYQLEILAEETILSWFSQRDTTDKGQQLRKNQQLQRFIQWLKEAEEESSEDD
UniProt Q6P2E9, sequence (Q6P2E9 whole entry, looked up): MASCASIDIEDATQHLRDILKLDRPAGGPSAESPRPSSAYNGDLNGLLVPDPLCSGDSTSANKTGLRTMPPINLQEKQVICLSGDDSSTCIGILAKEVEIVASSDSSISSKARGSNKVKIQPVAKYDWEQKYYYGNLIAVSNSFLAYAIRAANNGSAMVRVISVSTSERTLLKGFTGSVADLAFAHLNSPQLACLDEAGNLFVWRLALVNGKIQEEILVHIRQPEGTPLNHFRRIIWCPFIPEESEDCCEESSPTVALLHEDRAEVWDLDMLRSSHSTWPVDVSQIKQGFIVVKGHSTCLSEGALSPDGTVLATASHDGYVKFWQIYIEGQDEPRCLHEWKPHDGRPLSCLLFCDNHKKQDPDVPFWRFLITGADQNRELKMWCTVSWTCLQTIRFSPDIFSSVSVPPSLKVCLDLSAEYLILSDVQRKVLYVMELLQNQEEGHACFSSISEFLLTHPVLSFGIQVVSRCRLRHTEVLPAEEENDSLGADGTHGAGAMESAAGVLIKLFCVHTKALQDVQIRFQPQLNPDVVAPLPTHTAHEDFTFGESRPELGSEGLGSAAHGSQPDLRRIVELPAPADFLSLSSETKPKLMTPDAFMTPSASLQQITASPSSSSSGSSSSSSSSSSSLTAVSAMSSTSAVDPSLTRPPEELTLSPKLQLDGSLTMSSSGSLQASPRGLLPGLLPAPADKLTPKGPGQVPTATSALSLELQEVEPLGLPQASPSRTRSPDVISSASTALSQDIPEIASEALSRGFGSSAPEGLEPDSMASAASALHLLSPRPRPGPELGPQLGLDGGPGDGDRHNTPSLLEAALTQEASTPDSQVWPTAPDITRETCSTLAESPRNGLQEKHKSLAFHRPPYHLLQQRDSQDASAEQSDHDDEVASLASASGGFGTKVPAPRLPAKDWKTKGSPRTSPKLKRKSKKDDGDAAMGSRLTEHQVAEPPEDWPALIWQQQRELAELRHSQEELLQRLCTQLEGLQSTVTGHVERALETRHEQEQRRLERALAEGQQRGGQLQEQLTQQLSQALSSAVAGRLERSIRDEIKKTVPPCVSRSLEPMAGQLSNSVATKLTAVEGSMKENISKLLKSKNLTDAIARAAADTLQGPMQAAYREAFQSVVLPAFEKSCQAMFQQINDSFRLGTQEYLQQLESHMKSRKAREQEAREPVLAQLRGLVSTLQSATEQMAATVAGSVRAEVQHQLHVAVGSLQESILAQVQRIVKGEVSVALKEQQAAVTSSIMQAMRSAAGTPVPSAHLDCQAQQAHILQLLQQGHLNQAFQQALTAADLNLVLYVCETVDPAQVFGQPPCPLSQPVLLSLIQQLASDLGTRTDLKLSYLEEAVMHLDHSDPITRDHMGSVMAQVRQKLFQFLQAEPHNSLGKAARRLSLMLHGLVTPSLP
UniProt P11171, sequence (P11171 whole entry, looked up): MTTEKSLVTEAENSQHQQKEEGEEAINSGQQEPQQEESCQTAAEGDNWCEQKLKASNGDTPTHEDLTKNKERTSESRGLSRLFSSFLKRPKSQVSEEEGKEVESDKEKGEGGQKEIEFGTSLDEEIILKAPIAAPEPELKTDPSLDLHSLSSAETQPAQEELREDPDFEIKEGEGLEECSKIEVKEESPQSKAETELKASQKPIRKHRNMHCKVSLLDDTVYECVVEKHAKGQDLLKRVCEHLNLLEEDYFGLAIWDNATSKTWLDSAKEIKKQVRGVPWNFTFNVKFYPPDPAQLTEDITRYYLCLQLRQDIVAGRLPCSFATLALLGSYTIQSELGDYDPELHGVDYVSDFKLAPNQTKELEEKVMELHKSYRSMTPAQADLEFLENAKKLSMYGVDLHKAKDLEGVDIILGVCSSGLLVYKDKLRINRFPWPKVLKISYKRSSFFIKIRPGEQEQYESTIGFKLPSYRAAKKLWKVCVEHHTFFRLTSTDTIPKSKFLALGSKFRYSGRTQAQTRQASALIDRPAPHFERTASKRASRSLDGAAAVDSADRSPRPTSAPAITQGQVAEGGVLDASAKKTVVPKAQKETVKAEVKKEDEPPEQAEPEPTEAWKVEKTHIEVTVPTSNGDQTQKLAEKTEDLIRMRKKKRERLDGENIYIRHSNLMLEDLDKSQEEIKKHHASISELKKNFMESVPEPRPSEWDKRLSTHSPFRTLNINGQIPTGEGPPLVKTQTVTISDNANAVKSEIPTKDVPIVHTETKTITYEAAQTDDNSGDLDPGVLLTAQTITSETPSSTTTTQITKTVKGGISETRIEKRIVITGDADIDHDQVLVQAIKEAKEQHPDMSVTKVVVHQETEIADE
UniProt O75616, sequence (O75616 whole entry, looked up): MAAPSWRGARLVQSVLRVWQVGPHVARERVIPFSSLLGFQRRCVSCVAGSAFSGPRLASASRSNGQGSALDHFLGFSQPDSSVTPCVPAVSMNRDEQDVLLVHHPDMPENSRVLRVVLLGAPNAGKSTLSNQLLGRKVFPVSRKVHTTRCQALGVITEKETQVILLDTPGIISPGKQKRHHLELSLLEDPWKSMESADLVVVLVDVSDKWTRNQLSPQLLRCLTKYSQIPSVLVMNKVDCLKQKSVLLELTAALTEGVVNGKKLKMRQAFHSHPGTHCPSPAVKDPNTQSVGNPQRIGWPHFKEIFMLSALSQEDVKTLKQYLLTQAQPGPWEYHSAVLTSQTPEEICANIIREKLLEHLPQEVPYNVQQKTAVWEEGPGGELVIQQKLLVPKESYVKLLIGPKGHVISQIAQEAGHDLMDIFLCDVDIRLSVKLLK
UniProt Q8WWZ3, sequence (Q8WWZ3 whole entry, looked up): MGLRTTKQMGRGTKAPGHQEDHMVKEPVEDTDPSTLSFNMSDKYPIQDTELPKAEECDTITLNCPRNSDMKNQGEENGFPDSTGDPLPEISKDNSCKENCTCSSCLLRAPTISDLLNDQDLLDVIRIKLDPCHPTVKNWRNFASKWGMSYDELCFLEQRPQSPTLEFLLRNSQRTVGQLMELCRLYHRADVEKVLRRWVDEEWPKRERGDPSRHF

| Target | log2 fold change [1] | log2 fold change [2] | log2 fold change [3] | log2 fold change [4] | log2 fold change [5] | log2 fold change [6] | log2 fold change [7] | log2 fold change [8] | log2 fold change [9] | log2 fold change [10] |
| --- | --- | --- | --- | --- | --- | --- | --- | --- | --- | --- |
| EXTL2 (UniProt Q9UBQ6) | -0.052 | 0.066 | 0.057 | -0.13 | 0.019 | 0.03 | -0.198 | 0.078 | -0.017 | -0.026 |
| FANCI (UniProt Q9NVI1) | 0.018 | 0.021 | 0.045 | -0.028 | -0.053 | 0.031 | 0.021 | -0.119 | 0.017 | 0.02 |
| ENO1, A0A2R8YEM5 | -0.03 | -0.017 | -0.056 | 0.008 | 0.004 | -0.04 | -0.44 (active) | 0.325 (active) | 0.031 | -0.011 |
| EXOC4 (UniProt Q96A65) | 0.079 | 0.01 | 0.055 | -0.06 | -0.055 | 0.025 | 0.022 | -0.079 | 0.006 | 0.018 |
| FDFT1 (UniProt P37268) | -0.012 | 0.111 | 0.023 | 0.005 | -0.069 | 0.01 | -0.047 | -0.022 | -0.019 | 0.437 (active) |
| EED, A0A5F9ZI63 | -0.019 | 0.034 | -0.029 | 0.005 | 0.015 | -0.012 | -0.047 | 0.049 | 0.026 | 0.031 |
| GALK1 isoform 2 (UniProt P51570) | 0.024 | 0.01 | 0.031 | 0.003 | -0.054 | -0.009 | 0.085 | -0.055 | -0.011 | 0.031 |
| EGLN1 (UniProt Q9GZT9) | -0.052 | -0.041 | -0.025 | -0.078 | -0.076 | 0.007 | 0.019 | -0.001 | 0.029 | 0.034 |
| GEMIN4 (UniProt P57678) | 0.036 | 0.025 | 0.041 | -0.037 | -0.053 | 0.023 | -0.168 | -0.091 | 0.091 | 0.041 |
| EDC4 (UniProt Q6P2E9) | 0.053 | 0.004 | 0.026 | -0.013 | -0.015 | 0.015 | -0.055 | 0.001 | 0.011 | 0.011 |
| DYRK1A (UniProt Q13627) | -0.06 | -0.009 | 0.025 | -0.047 | -0.016 | 0.038 | -0.004 | 0.044 | -0.017 | -0.013 |
| ESYT2 (UniProt H7BXI1) | -0.047 | -0.044 | 0.046 | -0.065 | -0.036 | -0.009 | 0.037 | -0.068 | 0.033 | -0.003 |
| FLT4 (UniProt P35916) | -0.069 | -0.046 | -0.036 | -0.031 | -0.042 | 0.135 | 0.018 | 0.08 | -0.036 |  |
| EDARADD (UniProt Q8WWZ3) | -0.066 | 0.02 | 0.255 (active) | -0.023 | -0.006 | -0.011 | -0.14 | 0.057 | 0.04 | -0.074 |
| EIF2AK1 (UniProt Q9BQI3) | -0.004 | -0.05 | 0.019 | -0.016 | -0.287 (active) | -0.002 | -0.001 | -0.037 | -0.019 | 0 |
| GFPT1 (UniProt Q06210) | 0.014 | 0.02 | 0.009 | -0.026 | -0.036 | 0.007 | 0.009 | -0.042 | 0.009 | -0.014 |
| DYNC1I2 isoform 2 (UniProt Q13409) | -0.073 | 0.042 | -0.123 | 0.132 | -0.039 | 0.035 | -0.022 | 0.082 | -0.077 | 0.006 |
| DTWD1 (UniProt Q8N5C7) | 0.028 | 0.018 | -0.005 | 0.024 | -0.036 | 0.016 | -0.026 | -0.032 | -0.033 | 0.019 |
| ERAL1 (UniProt O75616) | -0.058 | -0.016 | -0.032 | 0.065 | -0.046 | 0.059 | -0.065 | -0.359 (active) | -0.035 | 0.02 |
| EIF2B5 (UniProt Q13144) | -0.007 | 0.019 | 0.013 | -0.012 | -0.027 | 0.021 | -0.065 | -0.057 | 0.009 | 0.038 |
| FBXO22 (UniProt Q8NEZ5) | 0.017 | 0.001 | 0.025 | 0.011 | -0.027 | 0.012 | -0.002 | -0.008 | -0.015 | 0.01 |
| FIGNL1 (UniProt Q6PIW4) | -0.012 | 0.042 | 0.03 | -0.063 | -0.047 | 0.027 | -0.108 | 0.036 | 0.006 | -0.015 |
| FBXO30 (UniProt Q8TB52) | -0.065 | 0.02 | 0.015 | -0.026 | -0.042 | 0.009 | 0.208 | -0.115 | -0.015 | -0.013 |
| FAM98A (UniProt Q8NCA5) | 0.063 | 0.032 | -0.016 | 0.045 | -0.029 | -0.005 | 0.088 | -0.08 | -0.028 | 0.017 |
| ECH1 (UniProt Q13011) | -0.003 | -0.025 | -0.008 | -0.019 | 0.041 | -0.007 | -0.07 | 0.348 (active) | -0.047 | 0.608 (active) |
| EXOC2 (UniProt Q96KP1) | 0.018 | 0.109 | 0.041 | -0.028 | -0.043 | 0.031 | 0.017 | -0.094 | 0.034 | 0.049 |
| EPB41 (UniProt P11171) | -0.051 | 0.005 | -0.009 | -0.033 | -0.02 | 0.022 | 0.026 | -0.135 | 0.014 | 0.026 |
| EPHX2 (UniProt P34913) | -0.026 | -0.01 | -0.026 | 0.016 | 0.041 | -0.004 | -0.044 | 0.119 | -0.018 | 0.06 |
| ETHE1 (UniProt O95571) | -0.018 | 0.022 | 0.076 | -0.013 | -0.017 | -0.007 | 0.044 | 0.003 | 0.001 | -0.004 |
| DST (UniProt Q03001) | 0.23 | 0.021 | 0.083 | 0.021 | -0.045 | -0.073 | -0.174 | 0.076 | 0.052 | -0.024 |
